High-throughput results from PubChem.
Compounds with a hit are over-represented: about 1.9% of the library has one in this group of screens.
eIF4E-4G inh – eIF4E–eIF4G protein interaction inhibitors, primary screen, biochemical, uHTS, TR-FRET, eIF4GI fragment | Eukaryotic translation initiation factor 4E (Mus musculus) + Eukaryotic translation … | TR-FRET eIF4E-eIF4GI(517-606) binding, 2 h | inhibition, % at 21.7 µM | 220,000 tested, 0.37% active;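 active means inhibition above about 30%, limit read from the data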;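 further: 0% = full FRET control wells and 100% = background wells lacking eIF4GI fragment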
MLLE-PAM2 inh – inhibitors of PABP1 MLLE–PAM2 peptide binding, primary screen, biochemical, fluorescence polarization, FITC-PAM2, GST-MLLE | AID 588489, 2011 | Polyadenylate-binding protein 1 (Homo sapiens), P11940 | inhibition, % at 20 µM | 360,000 tested, 0.36% active; in the data active means inhibition above about 35%, passing the limit was not always enough;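 further: plate controls were DMSO wells with GST-MLLE for no effect and wells lacking GST-MLLE protein for full effect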
Target sequence (P11940 whole entry, looked up): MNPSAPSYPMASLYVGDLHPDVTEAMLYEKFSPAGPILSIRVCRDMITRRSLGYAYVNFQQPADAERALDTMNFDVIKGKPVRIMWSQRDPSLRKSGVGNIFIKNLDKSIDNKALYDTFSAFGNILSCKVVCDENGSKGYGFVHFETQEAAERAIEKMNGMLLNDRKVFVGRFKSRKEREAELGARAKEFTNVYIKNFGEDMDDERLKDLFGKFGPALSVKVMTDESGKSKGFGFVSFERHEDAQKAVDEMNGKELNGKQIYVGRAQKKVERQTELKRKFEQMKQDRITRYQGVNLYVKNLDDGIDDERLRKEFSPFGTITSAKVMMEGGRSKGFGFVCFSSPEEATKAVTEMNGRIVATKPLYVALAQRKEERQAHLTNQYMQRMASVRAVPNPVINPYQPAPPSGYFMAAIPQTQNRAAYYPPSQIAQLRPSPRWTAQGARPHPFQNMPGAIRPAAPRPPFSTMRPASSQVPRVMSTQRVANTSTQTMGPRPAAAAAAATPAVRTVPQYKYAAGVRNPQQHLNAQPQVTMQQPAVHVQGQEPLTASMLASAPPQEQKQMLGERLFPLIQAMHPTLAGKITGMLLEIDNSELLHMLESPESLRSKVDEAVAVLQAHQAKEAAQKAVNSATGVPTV
PABP polyA inh – PABP poly(A) RNA binding inhibitors, primary screen, biochemical, fluorescence polarization, uHTS; Polyadenylate-binding protein 1 (Homo sapiens), P11940; AID 2014, 2009; 290,000 tested, 1% active; calls only at 35 µM;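 further: calls also rest on retests at 20 µM and on dose response follow-up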
eIF4H inh – human eIF4H binding inhibitors, primary screen, translation initiation inhibitor project, biochemical, uHTS, fluorescence polarization. eIF4H fluorescence polarization binding assay. Eukaryotic translation initiation factor 4H (Homo sapiens), Q15056. AID 2012, 2009. inhibition, % at 35 µM. 290,000 tested, 0.94% active;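 further: calls also rest on retests at 20 µM and on dose response follow-up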
14-3-3 Bad inh – inhibitors of 14-3-3 zeta/Bad binding, primary screen, biochemical, TR-FRET, bovine 14-3-3 zeta. 220,000 tested, 0.71% active. 14-3-3 protein zeta/delta (Bos taurus), P63103. AID 781, 2007. TR-FRET 14-3-3zeta/Dy647-pBad peptide displacement, 1 h. inhibition, % at 21.7 µM;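 active means inhibition above about 70%, limit read from the data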;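 further: 0% = full 14-3-3 plus peptide FRET controls and 100% = background without 14-3-3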
An asterisk follows results filed as active; i = inactive; ? = inconclusive; . = not tested or not shown; + = active, no number. Unless noted, how the calls were made is not given here.

SMILES | eIF4E-4G inh | MLLE-PAM2 inh | PABP polyA inh | eIF4H inh | 14-3-3 Bad inh
CCOc1ccc(S(=O)(=O)Nc2nc3ccccc3nc2Nc2ccc(N3CCOCC3)cc2)cc1 | 6.2 | -29.6 | i | ? | -5.2
O=c1cc(O)n(C2CCCCCC2)c(=O)[nH]1 | . | -32.5 | + | 55.5 | .
CCC1CCCCN1CCCNC(=O)Cn1ncn2nc(-c3ccc(OC)cc3)cc2c1=O (centres undefined) | . | 7.8 | i | -0.5 | .
CCOC(=O)c1cc(C)n(-c2ccccc2)c1C | 1.6 | 0.6 | i | 3.0 | 58.2
Cc1ccc(C)n1Cc1ccc(C(=O)O)cc1 | 5.8 | 16.4 | + | 93.0* | -27.5
C=CCN1CN(S(=O)(=O)c2cccs2)c2nc3ccccc3nc21 | 0.1 | -15.2 | + | 82.2* | 48.0
CN(Cc1ccccc1)S(=O)(=O)c1ccc(NC(=S)NC(=O)C(C)(C)C)cc1 | 2.5 | 36.2* | i | 1.5 | -4.5
Cc1c(/C=N/Nc2ccc(F)cc2)c(O)n(C)c(=O)c1C#N | -5.3 | 4.2 | + | 80.7 | -11.2
CC(C)CC(=O)N1CCC(N2CCN(c3ccccc3)CC2)CC1 | 50.2* | 1.4 | i | 1.8 | 51.8
CN(C1CCCCC1)S(=O)(=O)c1ccc(S(=O)(=O)N(CC(=O)Nc2ccccc2)C2CC2)cc1 | -2.9 | 2.1 | i | -4.3 | -3.4
COc1ccccc1/C=C/C=N/N1CCN(Cc2ccc(Cl)cc2)CC1 | -0.1 | 16.1 | i | 2.6 | 73.7*
Cc1ccc(Cn2c(=N)c(S(=O)(=O)c3ccc(Br)cc3)cc3c(=O)n4ccccc4nc32)cc1 | . | -26.2 | i | 3.3 | .
Cc1nc(N2CCN(C(=O)c3ccco3)CC2)c2oc3ccccc3c2n1 | . | -7.3 | i | -3.4 | .
Cc1cc(CCC(=O)O)c(C)cc1CCC(=O)O | -3.1 | -5.4 | i | -1.6 | 83.2*
O=[N+]([O-])c1c(NCc2ccco2)ccc2nonc12 | -0.5 | 9.0 | + | 123.0* | -2.8
COc1ccc(NC(=O)Cn2c(C(C)C)nc(C)cc2=O)cc1Cl | 3.8 | 0.3 | i | 1.5 | 4.3
CCOC(=O)c1cc2c(=O)n3ccccc3nc2n(Cc2ccccc2)c1=N | -2.5 | -2.8 | i | -10.2 | 2.6
CCN(Cc1ccncc1)C(=O)c1cc(COc2c(F)cccc2F)on1 | . | 5.1 | i | -16.5 | .
CCC(=O)N1CCC(C)(C(=O)NCc2ccc(F)cc2)C1 (centres undefined) | . | -4.4 | . | . | .
O=C(CSc1nnc(C2COc3ccccc3O2)o1)N1CCCC1 (centres undefined) | 1.5 | 39.2* | i | 6.2 | 3.2
CCC(C)NC(=O)c1cc2c(=O)[nH]c3ccc(C)cc3c2s1 (centres undefined) | . | -1.5 | i | -9.3 | .
CN(Cc1ccccc1)C(=O)c1ccc2sc([C@H]3C[C@H](O)[C@@H](CO)O3)nc2c1 | . | -8.6 | . | . | .
Cc1onc(-c2c(Cl)cccc2Cl)c1COC(=O)c1ccc(Cl)cc1 | 3.0 | 2.4 | i | -17.1 | -2.7
Cn1ccnc1C(=O)c1ccc(NN)c([N+](=O)[O-])c1 | 0.5 | -50.7 | i | 11.7 | -17.8
Cc1nc(NC(=O)c2ccc(Br)o2)ccc1Br | . | -8.6 | i | -11.4 | .
SMILES | eIF4E-4G inh | MLLE-PAM2 inh | PABP polyA inh | eIF4H inh | 14-3-3 Bad inh
Cc1cccn2c(=O)c(/C=C(\C#N)S(=O)(=O)c3ccccc3)c(N3CCN(Cc4ccccc4)CC3)nc12 | . | 21.0 | + | 77.9* | .
Cc1nc(C)n(CC(=O)N2CCCC(C(=O)c3cccc4ccccc34)C2)n1 (centres undefined) | -0.5 | -2.9 | i | 64.7 | -13.3
Cc1ccc(-n2c(SCC(=O)N/N=C/c3c(C)nn(-c4ccccc4)c3C)nc3ccccc3c2=O)cc1 | 4.5 | 38.2* | i | -3.9 | 18.6
CCCOc1ccc(C(=O)NNC(=S)NC(=O)c2cc(-c3ccc(Cl)cc3)nc3ccccc23)cc1 | -2.0 | 39.1* | i | 12.5 | -5.3
O=C(O)C1Nc2c(O)cc(Cl)c([N+](=O)[O-])c2C2C=CCC12 (centres undefined) | 77.6* | 18.6 | + | ? | 97.0*
COc1ccccc1/C=C/C=N\N1CCN(Cc2ccccc2Cl)CC1 | -5.0 | 19.3 | ? | 0.7 | -5.0
Cc1ccccc1N=C(N)Nc1ccccc1C | . | 57.9* | . | . | .
O=c1cc(-c2ccccc2)nc2cc(-c3ccco3)[nH]n12 | -1.4 | 6.6 | i | 15.7 | -1.9
COc1ccc(N2CCN(c3nc(=S)n(-c4ccccc4)c(C)c3C(C)=O)CC2)cc1 | -5.5 | -14.2 | + | 68.5* | -11.8
CC(=O)N=Cc1c(C)c(C#N)c(=O)n(C)c1O | 6.4 | 12.7 | i | ? | 6.5
CCN1C(=O)/C(=C2\SC(=S)N(NC(=O)c3ccccc3O)C2=O)c2ccccc21 | 0.8 | 38.7* | i | -15.2 | -1.6
CC(NC(=O)CCCc1ccccc1)c1ccncc1 (centres undefined) | . | -7.6 | i | 3.6 | .
COc1ccc(-c2cc([C@H]3[C@@H]4C=CCC[C@@]4(C)C(=O)N3Cc3ccccc3)ccc2F)cc1 | 44.8* | -11.9 | i | -11.7 | -1.3
COc1ccc(S(=O)(=O)N2CCC(C(=O)Nc3nccs3)CC2)cc1 | . | -1.2 | i | -10.5 | .
CCOc1ccc(NC(=O)CN(C)C(=O)C2CCN(C(=O)Nc3ccccc3)CC2)cc1OCC | . | 5.2 | . | . | .
Cc1ccccc1NC(=O)NC(N)=O | -3.6 | 18.5 | i | -0.9 | -8.2
CN1CCN(CC(=O)Nc2ccc(OCc3ccccc3)cc2)CC1 | -6.3 | . | i | -14.6 | 86.9*
CC(C)C(NC(=O)c1ccccc1)C(=O)NC1=NCCS1 (centres undefined) | 2.6 | 43.9* | i | -0.1 | -13.5
Cc1sc2c(c1C)C(=O)NC(c1ccccc1F)N2 (centres undefined) | -3.5 | 20.9 | i | 20.2 | 0.9
Cc1ccc(-c2c3c([nH]c(=S)c2C#N)CCCC3)o1 | 10.9 | -42.0 | + | 55.6* | 7.1
O=C(NCc1ccco1)c1cccc(Br)c1 | . | 2.5 | i | -9.0 | .
Cc1ccc(C)c(NC(=O)CCNS(=O)(=O)c2ccc3[nH]c(=O)oc3c2)c1 | . | -15.6 | i | 72.6* | .
Cc1cccc(NC2SC(=O)NC2=O)c1 (centres undefined) | -2.7 | 52.5* | i | 5.9 | -18.2
O=C(OCc1cn([C@@H]2C[C@H](c3ccc(Cl)cc3)N(C(=O)C3CCCCC3)C[C@H]2O)nn1)c1ccccc1 | . | -24.7 | . | . | .
CCc1nc(N2CCN(C(=O)c3ccco3)CC2)c2oc3ccccc3c2n1 | 1.5 | -3.5 | i | -4.9 | 77.3*
Cc1cccn2c(=O)c3cc(C(N)=S)c(=N)n(CCCOC(C)C)c3nc12 | -7.5 | -33.1 | i | 47.3 | -7.5
